Shiga toxin inh: Shiga toxin inhibition; Vero cells, Shiga toxin protein synthesis inhibition reporter; inhibition, % at 38.7 µM; actives 9.2% (n = 290,000); AID 2315; in the data active means inhibition mostly above about 28%, no sharp cut-off; inactive means mostly below about 43%; further: 0% is about no effect
LmPK inh: inhibitors of Leishmania mexicana pyruvate kinase | actives 0.37% (n = 290,000) | Potency, µM (top dose mostly 57.5 µM), without a hit: top-dose activity change, negative = inhibition, hits mostly inhibitors | Q27686 | purified LmPK, Kinase-Glo ATP luminescence, 1 h; further: potency means the concentration at half of the fitted maximal effect; on the % scale 0 is the no-effect control and ±100 the full control effect
Target sequence (Q27686 whole entry, looked up): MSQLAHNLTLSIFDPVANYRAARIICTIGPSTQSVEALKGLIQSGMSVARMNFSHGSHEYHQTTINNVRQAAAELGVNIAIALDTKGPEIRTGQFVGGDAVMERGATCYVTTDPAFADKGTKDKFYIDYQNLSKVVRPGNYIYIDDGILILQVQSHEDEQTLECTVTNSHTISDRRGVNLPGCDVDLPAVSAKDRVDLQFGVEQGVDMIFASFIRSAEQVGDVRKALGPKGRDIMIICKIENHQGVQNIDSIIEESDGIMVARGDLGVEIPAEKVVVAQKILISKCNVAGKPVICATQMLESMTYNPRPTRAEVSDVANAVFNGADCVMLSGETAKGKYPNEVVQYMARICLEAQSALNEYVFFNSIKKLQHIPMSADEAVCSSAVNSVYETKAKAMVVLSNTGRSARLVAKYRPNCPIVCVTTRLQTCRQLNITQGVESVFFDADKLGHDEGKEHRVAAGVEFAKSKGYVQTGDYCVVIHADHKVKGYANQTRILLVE
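qHTS format; LmPK 0.1 nM; substrates PEP 0.5 mM and ADP 0.1 mM. One-hour room-temperature incubation, then coupled luciferase luminescence; 0.5 nM enzyme wells mark activation.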
CHX counter: counter-screen for Shiga toxin inhibitors: cycloheximide protein synthesis inhibition. max response, %. AID 2314. cell reporter, cycloheximide protein synthesis inhibition counterscreen. actives 12% (n = 300,000); in the data active means max response mostly above about 13%, no sharp cut-off; inactive means mostly below about 14%; further: read at 38.3 µM for the half of the compounds with a filed dose; 0% is about no effect
RE007 growth inh: less growth of the S. pombe RE007 Vpr strain; S. pombe RE007 Vpr strain, BacTiter-Glo ATP luminescence, 24 h; Potency, µM (highest dose often 92.2 µM), inactives show at the top dose activity change, negative = less growth, usual class: inhibitors; actives 0.21% (n = 360,000); active means well fitted falling curve with a large enough effect; inconclusive means small, poorly fitted or top-dose-only effect; inactive means no such curve, though single readings can be large or run the other way; further: potency means the concentration at half of the fitted maximal effect; on the % scale 0 is the no-effect control and ±100 the full control effect; nearly all actives have a fitted effect of over 50% in size
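Fission yeast RE007 carrying one integrated HIV-1 vpr copy, seeded at OD 0.01 in PMG+AL medium with 23 nL pinned compound. Grown 24 h at 30 degrees; viability read by BacTiter-Glo luminescence after 5 min.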
Tb PYK inh: blocks Trypanosoma brucei pyruvate kinase; actives 0.12% (n = 410,000); TbPYK enzyme, Kinase-Glo Plus ATP luminescence, 45 min; Q57TT1; AID 624173; Potency, µM (series often up to 76.8 µM), for the others: top-dose activity, negative = inhibition, hits mostly inhibitors; further: potency means the concentration at half of the fitted maximal effect; on the % scale 0 is the no-effect control and ±100 the full control effect; nearly all actives have a fitted effect of over 50% in size
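Screened from lowest to highest concentration, compounds were pinned into TbPYK/substrate mixtures, and ADP (130 uM final) was added. Plates sat at room temperature for 45 min prior to Kinase-Glo Plus detection by luminescence.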
Giardia FBPA inh: blocks Giardia fructose-bisphosphate aldolase activity; A8B2U2; purified Giardia FBPA; Potency, µM (doses to about 59.6 µM), for inactives: at the top dose activity, negative = inhibition, hits mostly inhibitors; actives 0.71% (n = 290,000); further: potency means the concentration at half of the fitted maximal effect; on the % scale 0 is the no-effect control and ±100 the full control effect; nearly all actives have a fitted effect of over 55% in size
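40 nM FBPA preincubated 10 min at RT with compound (up to 57.5 uM final), then substrate plus GAPDH/TPI/NAD/arsenate coupling and diaphorase/resazurin added. Fluorescence read after 20 min at RT, 525/598 nm.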
Starred values were filed as active, the others as inactive; ? = inconclusive; . = not tested or not shown; [ ] = remark or other dose. This excerpt belongs to a sample that is enriched for hits. Unless noted, the call rests on the fitted dose curve; in most records, active means well fitted curve in the direction sought with a large enough effect; inconclusive means small, poorly fitted or top-dose-only effect, or another doubt; inactive means no such curve, though single readings can be large; an effect the other way counts as inactive or inconclusive.

SMILES | Shiga toxin inh | LmPK inh | CHX counter | RE007 growth inh | Tb PYK inh | Giardia FBPA inh
CN(CC(=O)NCCc1ccccc1)S(=O)(=O)c1cccs1 | 22 | -2% | 15 | -3% | -9% | 14%
CC(=O)Nc1cccc(NC(=O)C(=O)NCCc2csc3nc(-c4ccccc4F)nn23)c1 | . | . | . | . | 2% | .
CCc1ccc(NC(=O)CCCN2C(=O)C3CC=CCC3C2=O)cc1 (centres undefined) | 97* | -3% | 72* | 9% | -19% | .
COc1ccc(C(=O)Nc2ccc(NC(=O)Cc3ccccc3)cn2)cc1 | 31 | 8% | 20* | 36% | -1% | -21%
Cc1[nH]c2ccccc2c1/C=N/Nc1ccccc1[N+](=O)[O-] | 86* | ? | 37* | -25% | -11% | -24%
CCOc1ccc(C(=O)Cc2cc3cccc(OC)c3oc2=O)cc1 | -4 | 0% | -2 | 1% | 0% | 11%
O=C1CCN(C(=O)Cc2ccccc2)c2ccccc21 | . | . | . | -2% | 2% | .
CN1CCC(=O)N(CCSc2ccccc2)CC1 | 49* | -7% | 43* | 9% | -3% | -8%
COc1ccccc1-c1nnc(Nc2nc3c(OC)cccc3s2)o1 | 45* | -6% | 12 | 1% | 2% | ?
COc1ccc2oc(-c3ccccc3)c(C(=O)O)c2c1 | 8 | -5% | -6 | -13% | -17% | 11%
O=S(=O)(Nc1cc(Br)cc2cccnc12)c1ccccc1 | -12 | . | -5 | . | . | .
COc1ccccc1-c1ccc(SCc2cccc(F)c2)nn1 | 66* | 0% | 30* | -29% | 1% | 0%
COc1ccc(OC)c(CNS(=O)(=O)c2ccc3c(c2)oc(=O)n3C)c1 | . | . | . | . | -3% | .
COc1ccc(NC(=O)Nc2nnc(-c3cccs3)s2)cc1 | 61* | -11% | 25* | 0% | 8% | 1%
C/C(=N\NC(=O)c1cccc2ccccc12)c1ccccn1 | -4 | 1% | -1 | ? | 1% | 10%
O=C(N/N=C/c1cccc(O)c1)c1csc2ccccc12 | 87* | -4% | 49* | -7% | -7% | -10%
O=C(CSc1ncc(-c2ccccc2)[nH]1)Nc1ccc(Cl)cc1 | . | . | . | . | 3% | .
CCN(CC)S(=O)(=O)c1ccc2c(c1)N(CC(=O)N(C)Cc1ccccc1)C(=O)CO2 | . | . | . | . | -2% | .
Oc1ccc(Cl)cc1-c1cc(-c2ccco2)[nH]n1 | 57* | 5% | 30* | ? | -16% | -19%
COc1ccccc1NC(=O)CSc1nnc(-c2ccc(C)cc2)o1 | 56 | -1% | 41* | -6% | -9% | 3%
CC(c1ccccc1)C1C(C#N)=C(N)OC2=C1C(=O)CC(C)(C)C2 (centres undefined) | -10 | 0% | -1 | 17%[3.69 µM] | . | 1%
Cn1cc(/C=N\NC(=O)c2cccs2)c2ccccc21 | 63* | -7% | 49* | -4% | -8% | 0%
CCOC(=O)c1ccc(NC(=O)CSc2ncc(S(=O)(=O)c3ccc(C)c(Cl)c3)c(=O)[nH]2)cc1 | . | . | . | . | 2% | .
Cc1ccc(Cn2ccn(CC(=O)Nc3ccccc3C(F)(F)F)c(=O)c2=O)cc1 | . | . | . | . | 0% | .
COc1ccc(NC(=O)CSc2oc(-c3ccc(F)cc3)nc2S(=O)(=O)c2ccc(C)cc2)c(OC)c1 | . | . | . | . | 7% | .
SMILES | Shiga toxin inh | LmPK inh | CHX counter | RE007 growth inh | Tb PYK inh | Giardia FBPA inh
COc1ccc2oc(=O)c(-c3csc(Nc4cccc(O)c4)n3)cc2c1 | 58* | -4% | 48* | -4% | 0% | -2%
Cc1ccc(S(=O)(=O)/N=C(/Nc2cccc(O)c2)c2ccccc2)cc1 | -5 | 3% | -3 | -5% | 2% | 11%
COc1ccccc1C(=O)Nc1nnc(-c2ccco2)s1 | 133* | 2% | 42* | 11% | 3% | -1%
CCn1cc([N+](=O)[O-])c(C(=O)Nc2ccn(C34CC5CC(CC(C5)C3)C4)n2)n1 | -1 | 1% | -2 | 33% | -6% | -1%
Cc1ccc(/C=N\NC(=O)c2ccc3c(c2)OCO3)o1 | 53 | -17% | 37* | 12% | 0% | .
Cc1cccc(C)c1OCc1cc(C(=O)NC2CCC2)no1 | 37* | -1% | 37* | 6% | 5% | 3%
COc1ccc(-c2noc(-c3ccc(Br)o3)n2)cc1OC | 6 | 1% | 10 | -10% | 10% | 7%
COC(=O)c1ccc2c(c1)N(CC(=O)Nc1cccc(C(F)(F)F)c1)C(=O)c1ccccc1S2 | . | . | . | . | 2% | .
CCc1ccc(-c2cc3c(=O)n(CC(=O)NCCCN4CCN(C)CC4)ncn3n2)cc1 | 36* | -1% | 24* | -5% | 4% | .
Cc1ccccc1OCC(=O)Nc1ccccc1OCc1cc(=O)n2ccccc2n1 | . | . | . | . | 2% | .
COc1cc(Cl)ccc1OCc1cc(C(=O)N(C)Cc2cn(C)nc2C)no1 | 1 | -6% | -2 | 4% | -3% | .
CC(C)c1cccc(C(C)C)c1NS(=O)(=O)c1cccs1 | . | . | . | . | -17% | .
CC(=O)c1ccc(OCc2cc(C(=O)N(C)C(C)c3nccs3)no2)cc1 (centres undefined) | 35* | -5% | 30* | 2% | 5% | -6%
CC1CCc2c(C(=O)Nc3nccs3)csc2C1 (centres undefined) | 69* | 1% | 37* | ? | 4% | -1%
O=C(Cn1c(=O)n(-c2ccccc2)c(=O)c2ccc(C(=O)NCc3ccc4c(c3)OCO4)cc21)Nc1ccc(Br)cc1F | . | . | . | . | 3% | .
CCc1cc(=O)oc2c3c(cc(OCC(=O)NCc4ccco4)c12)OC(C)(C)CC3 | 34* | -5% | 33* | -10% | 5% | -4%
CCOC(CNc1ncnc2sc(-c3ccccc3)cc12)OCC | 25 | 4% | 12* | -5% | 4% | 5%

High-throughput results as filed in PubChem BioAssay.
